# Pf growth 48h: inhibits P. falciparum growth in the first generation, 48 h; Potency, µM (doses to about 28.7 µM), inactives show at the top dose activity change, negative = inhibition, usual class: inhibitors; 310,000 compounds, 5.9% hits; P. falciparum luciferase growth in erythrocytes, 48 h; AID 504832; also: potency is read from the fitted curve at half-maximal effect; % is scaled to controls: 0 for no effect and ±100 for the full control effect
#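 Firefly luciferase activity from engineered P. falciparum reports growth; inhibitors lower the luminescent signal. Cultures contained 2% hematocrit erythrocytes at 0.1% final parasitemia.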
# HCV inhibitor: blocks hepatitis C virus. Huh7.5.1 HCVcc-Cre infection, luciferase reporter, 44 h. 340,000 compounds, 3.4% hits. AID 651820. Potency, µM (series often up to 41.8 µM), for the others: at the top dose activity change, negative = inhibition, actives largely listed as inhibitors; also: potency is read from the fitted curve at half-maximal effect; % is scaled to controls: 0 for no effect and ±100 for the full control effect
#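 Whole-lifecycle infectious HCVcc-Cre system; cells 1,000/well, compound then virus (~0.5 moi) added 4 h after plating, 44 h culture. Luciferase read 15 sec following 15 min substrate incubation, room temp.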
# HCMV inh: human cytomegalovirus inhibition; HFF cells, HCMV-luciferase reporter, 72 h; active compounds read low; activity change, negative = inhibition, % at 57.5 µM; 410,000 compounds, 4.5% hits; AID 1259415; in the data active = activity change below about -60%; inconclusive = no clear call, values can overlap the other calls; inactive = above about -39%; also: % is scaled to controls: 0 for no effect and ±100 for the full control effect
#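 HFF cells seeded 16 h at 37C, treated with compounds, infected with luciferase-reporter HCMV at MOI 1 PFU/cell; luciferase read at 72 h post infection, normalized to buffer-only and Salinomycin controls.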
# Pf growth 96h: P. falciparum growth inhibition at 96 hour, primary screen for plastid delayed-death inhibitors. P. falciparum luciferase reporter growth, 96 h. Potency, µM (doses to about 28.7 µM), for the others: at the highest dose activity change, negative = inhibition, hits mostly inhibitors. 320,000 compounds, 6.9% hits; also: potency is read from the fitted curve at half-maximal effect; % is scaled to controls: 0 for no effect and ±100 for the full control effect
#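 Cell-based qHTS: luciferase-tagged P. falciparum in erythrocytes (2% hematocrit, 0.05% parasitemia final) incubated with compounds for 96 hours, 37 C, 5% CO2; luciferase detection reagent then added and luminescence measured.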
# Sm TGR block: blocks Schistosoma mansoni thioredoxin glutathione reductase | Q962Y6 | purified TGR, DTNB reduction, TNB absorbance 405 nm | Potency, µM (highest dose often 114 µM), for inactives: top-dose activity change, negative = inhibition, usual class: inhibitors | 360,000 compounds, 3% hits; also: potency is read from the fitted curve at half-maximal effect; % is scaled to controls: 0 for no effect and ±100 for the full control effect; nearly all actives have a fitted effect of over 60% in size
#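 First, TGR (20 nM dispensed) and NADPH were mixed with compound. Second, a 15 min room-temperature incubation followed. Third, further NADPH and then DTNB were added to start the reaction. Finally, TNB absorbance was monitored kinetically.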
# SARS PLpro yeast: SARS-CoV PLP inhibition in yeast. Potency, µM (top dose mostly 32.9 µM), for the others: at the highest dose activity, positive = growth rescue, actives largely listed as activators. S. cerevisiae expressing SARS-CoV PLpro, growth rescue. 330,000 compounds, 0.19% hits; calls by dose curve; also: potency is read from the fitted curve at half-maximal effect; 0% is about no effect; nearly all actives have a fitted effect of over 55% in size
# Active calls of the source: *; ? = inconclusive; . = not tested or not shown; ! = repeats disagree; [ ] = another dose, or the depositor's remark. An excerpt weighted towards active compounds, which were near 15% of everything screened. Unless noted, calls follow the shape of the dose curve; as a rule, active = well fitted curve in the direction sought with a large enough effect; inconclusive = small, poorly fitted or top-dose-only effect, or another doubt; inactive = no such curve, though single readings can be large; an effect the other way counts as inactive or inconclusive.
SMILES,Pf growth 48h,HCV inhibitor,HCMV inh,Pf growth 96h,Sm TGR block,SARS PLpro yeast
Cc1cc(C)cc(OCC(=O)N(Cc2ccco2)Cc2ccccc2Cl)c1,.,.,-29,.,-1%,.
CCOC(=O)c1ncccc1NC(=O)CC(=O)Nc1cccnc1C(=O)OCC,.,15%,?,.,.,.
CCOC(=O)c1ccc(N2C(=O)C(O)=C(C(C)=O)C2c2ccccc2)cc1 (centres undefined),-27%,2%,-32,-9%,-6%,12%
Cc1ccc(S(=O)(=O)/N=C(\CN2CCOCC2)N2CCCC2)cc1,-11%,2%,28,.,1%,0%
CCN1CCN(c2c(S(=O)(=O)c3ccc(C)c(C)c3)cnc3ccc(F)cc23)CC1,?,-5%,-17,2.3µM*,-7%,-2%
CCOc1ncccc1C(=O)NCCc1ccc(Cl)cc1,-13%[0.00184 µM],20%,-9,-16%,-1%,-3%
O=C(Nc1csc([N+](=O)[O-])c1)Nc1ccccc1Cl,?,-19%,-67*,?,-1%,-9%
CC(C)COc1ccc(CNC(=S)NCc2ccccc2)cc1,40%,?,-82*,33%,5%,-17%
NS(=O)(=O)c1ccc(Nc2nc(-c3cccnc3)cs2)cc1,-9%,13µM*,-23,-13%,-14%,-8%
COc1cc(C(=O)Nc2ccc(NC(=O)c3ccccc3Cl)nc2)cc(OC)c1OC,9.3µM*,?,-35,147%,9%,0%
CCCCN(C(=O)CSc1nncn1-c1ccccc1)c1c(N)n(Cc2ccccc2)c(=O)[nH]c1=O,8%,0%,-62*,0%,-1%,-1%
COC(=O)[C@H](Cc1ccccc1)NC(=O)c1cc(COc2c(F)cccc2F)on1,41%,10%,14,12µM*,-5%,-25%
Cn1c(=O)[nH]c(=O)c2c1nc(CN1CCOCC1)n2Cc1ccccc1,4%,16%,44,?,2%,7%
CCc1nc(Nc2ccc(F)cc2)c2oc3ccccc3c2n1,?,10µM*,-23,?,-6%,-5%
Cc1c(OC(C)C(=O)NCC(O)c2ccccc2)ccc2c3c(c(=O)oc12)CCCC3 (centres undefined),8.3µM*,25µM*,0,4.1µM*,0%,-2%
O=[N+]([O-])c1cnn(-c2nc(-c3ccccc3)cc(C(F)(F)F)n2)c1,17%,?,-76*,2%,2%,15%
Cc1n[nH]c(C)c1C(=O)CC1(O)C(=O)N(CCc2ccccc2)c2ccc(Br)cc21 (centres undefined),-6%,4%,-1,?,0%,-15%
CC(C)N(C(=O)[C@H]1CC(CC(=O)NCCCN(C)C)C(=O)N2CCc3c([nH]c4ccccc34)[C@]12C)C(C)C (some centres undefined),.,-13%,-14,.,.,1%
Cc1ccc(N=Cc2cccc(O)c2O)c(C)c1,?,.,98,12µM*,-1%,-15%
C[C@]12c3[nH]c4ccccc4c3CCN1C(=O)C(CC(=O)NCC13CC4CC(CC(C4)C1)C3)C[C@@H]2C(=O)N1CCCCC1 (some centres undefined),.,1%,-76*,.,.,-4%
CCOc1ccc(CN(C)C(=O)c2cccc(S(=O)(=O)N3CCCC3)c2)cc1OC,-27%,15%,-3,-29%,?,-2%
Cc1c(Cl)cccc1-n1ncc(C(=O)N2CCC(C)CC2)c1C1CCN(C(=O)OC(C)(C)C)CC1,.,.,17,.,?,.
CCC(=O)N(CCC(Cc1ccccc1)c1ccc2c(c1)OCO2)Cc1ccccc1F (centres undefined),?,-17%,-25,12µM*,10%,-6%
O=C(CSc1cn(CCNC(=O)c2cccc(C(F)(F)F)c2)c2ccccc12)Nc1ccc2c(c1)OCCO2,.,.,-83*,.,6%,.
COc1ccc(C(=O)Nc2ccc(C)cc2C(=O)c2ccccc2)c(OC)c1,-2%,-1%,?,?,6%,-21%
SMILES,Pf growth 48h,HCV inhibitor,HCMV inh,Pf growth 96h,Sm TGR block,SARS PLpro yeast
CCOC(=O)/C=C/C(=O)Nc1ccc(-c2nnc3n2CCCCC3)cc1,?,14%,11,0.33µM*,-28%,0%
O=[N+]([O-])c1cc2ccccc2c(O)c1O,.,.,-100*,.,.,.
C[N+]12CCC(CC1)C(=C(c1ccccc1)c1ccccc1)C2,0.74µM*,?,?,0.59µM*,-8%,-3%
COc1ccc(-c2csc3nc[nH]c(=O)c23)cc1,56%,-13%,-25,45%,-2%,-2%
COc1ccc2c(c1O)-c1c(OC)c(OC)cc3c1[C@H](C2)N(C)CC3,2%,10%,-63*,37%,-10%,.
CCC1CCCCN1Cc1ccc(CNS(=O)(=O)c2ccc3c(c2)oc(=O)n3C)o1 (centres undefined),?,4%,-17,2%,79µM*,3%
C=C(C)CNC(=S)Nc1cccc(S(=O)(=O)NC2=NCCC2)c1,12%,0%,-34,15%,56µM*,0%
O=C(CN1CCN(c2ccccn2)CC1)Nc1ccc([N+](=O)[O-])cc1C(=O)Nc1ccccc1F,?,11µM*,6,5%,-6%,2%
CN(c1ccccc1C(=O)Nc1cccc(Br)c1)S(=O)(=O)c1ccccc1,-6%,-11%,42,208%,-17%,2%
O=C(N/N=C/c1ccccc1F)c1cccc2ccccc12,82%,-7%,-1,0%,14%,1%
COc1ccc2ccccc2c1CNCc1ccc(C)cc1,?,?,4,?,-23%,17%
c1ccc(COc2ccc(-c3sc(Nc4ccccc4)n[n+]3-c3ccccc3)cc2)cc1,?,.,.,?,-15%,-12%
CCOC(=O)c1sc2nc(CC(=O)OC)nc(NCCN3CCOCC3)c2c1C,?,?,?,?,25µM*,-3%
O=C1CCCC(=O)C1CS(=O)(=O)c1ccccc1,0%,-4%,20,-10%,2.2µM*,1%
CCN(CC)S(=O)(=O)c1ccc2c(c1)nc(CCC(=O)Nc1ccccc1Cc1ccccc1)n2CC,12µM*,10µM*,?,.,-1%,4%
N#CC1(c2ccccc2)CCC(=NO)CC1 (centres undefined),.,19%,-13,1.9µM*,-1%,26%
COC(=O)c1ccc(Nc2c([N+](=O)[O-])ccc3nonc23)cc1,-7%,38%,0,?,-9%,1%
CN(C)CCC=C1c2ccccc2C=Cc2ccccc21,12µM*,32µM*,14,?,25µM*,.
O=C(CN(C1CCCCC1)S(=O)(=O)c1ccc(Cl)cc1)NCc1cccnc1,?,4%,16,-3%,9%,0%
CC(C)C(OC(=O)CCC(=O)Nc1nccs1)C(=O)NC1CCCCC1 (centres undefined),-7%,24%,?,36%,4%,-1%

# Assay outcomes (PubChem BioAssay)
